Assay results from PubChem BioAssay (Tox21).
A number with no mark means an inactive call. Results filed as inconclusive are left out. Entries that show only a call come without a potency. Calls of active or inactive are those of the source. Calls follow the shape of the dose curve; as a rule, active = well fitted curve in the direction sought with a large enough effect in the repeat runs; inconclusive = weak or mixed curves; inactive = no such curve, though single readings can be large; an effect the other way counts as inactive or inconclusive.

How the values were obtained:
[1] = A CellTox Green Cytotoxicity Assay to monitor cytotoxicity in HEK293 cells - 40 hour (AID 1224871); also: nearly all actives have a fitted effect of over 45% in size
Summary of the method: (§1)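 Seeding of HEK293 cells together with cytotoxicity dye preceded a 5 h incubation at 37 C/5% CO2. Test compounds in DMSO were then added and fluorescence monitored across 40 h.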

[2] = qHTS RealTime-Glo MT Cell Viability Assay in HEK293 cells - 16 hour (AID 1224872); also: top concentration of the series differs between compounds; nearly all actives have a fitted effect of over 50% in size
Summary of the method: (§2)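 Tox21 10K qHTS, HEK293, 600 cells/well, RealTime-Glo reagent co-dispensed with cells; 5 h preincubation, compound by pintool, 37 C, luminescence at 0–40 h.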

[3] = qHTS RealTime-Glo MT Cell Viability Assay in HepG2 cells - 8 hour (AID 1224873); also: nearly all actives have a fitted effect of over 55% in size
Summary of the method: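 HepG2 cells mixed with RealTime-Glo MT reagents (NanoLuc plus cell-permeant prosubstrate) were seeded at 600 cells/well, incubated 5 h at 37 C/5% CO2, then pinned with compounds in DMSO; nonlytic luminescence tracked viability during 40 h treatment.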

[4] = qHTS RealTime-Glo MT Cell Viability Assay in HEK293 cells - 40 hour (AID 1224874); conditions: RealTime-Glo luminescence; max response: hits give low values; also: nearly all actives have a fitted effect of over 50% in size
Summary of the method: (§3)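 Tox21 screen in HEK293 using RealTime-Glo MT chemistry, with cells and reagent co-dispensed. Luminescence proportional to viable cell number was captured at intervals during 40 h compound exposure at 37 C.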

[5] = A CellTox Green Cytotoxicity Assay to monitor cytotoxicity in HEK293 cells - 24 hour (AID 1224875); also: series mostly up to about 77 µM; nearly all actives have a fitted effect of over 45% in size
Summary of the method: as §1

[6] = A CellTox Green Cytotoxicity Assay to monitor cytotoxicity in HepG2 cells - 16 hour (AID 1224876); also: nearly all actives have a fitted effect of over 45% in size; also: potency is read from the fitted curve at half-maximal effect
Summary of the method: (§4)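 Nonlytic assay: viable cells exclude the dye, so fluorescence scales with cell death. HepG2 at 600 cells/well, compounds added after 5 h, signal read across 40 h.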

[7] = qHTS RealTime-Glo MT Cell Viability Assay in HepG2 cells - 32 hour (AID 1224877); also: nearly all actives have a fitted effect of over 55% in size
Summary of the method: (§5)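 Cells + NanoLuc/prosubstrate dispensed (600 cells/well) → 5 h at 37 C/5% CO2 → compounds in DMSO transferred → 40 h incubation at 37 C, luminescence read at 0, 8, 16, 24, 32, 40 h.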

[8] = A CellTox Green Cytotoxicity Assay to monitor cytotoxicity in HepG2 cells - 24 hour (AID 1224878); also: nearly all actives have a fitted effect of over 45% in size
Summary of the method: as §4

[9] = A CellTox Green Cytotoxicity Assay to monitor cytotoxicity in HepG2 cells - 40 hour (AID 1224879); also: nearly all actives have a fitted effect of over 40% in size
Summary of the method: as §4

[10] = qHTS RealTime-Glo MT Cell Viability Assay in HEK293 cells - 0 hour (AID 1224880)
Summary of the method: as §3

[11] = A CellTox Green Cytotoxicity Assay to monitor cytotoxicity in HEK293 cells - 32 hour (AID 1224881); also: nearly all actives have a fitted effect of over 40% in size
Summary of the method: as §1

[12] = A CellTox Green Cytotoxicity Assay to monitor cytotoxicity in HepG2 cells - 0 hour (AID 1224882); also: nearly all actives have a fitted effect of over 35% in size
Summary of the method: as §4

[13] = A CellTox Green Cytotoxicity Assay to monitor cytotoxicity in HepG2 cells - 32 hour (AID 1224883); also: nearly all actives have a fitted effect of over 50% in size
Summary of the method: as §4

[14] = A CellTox Green Cytotoxicity Assay to monitor cytotoxicity in HEK293 cells - 8 hour (AID 1224884); also: nearly all actives have a fitted effect of over 35% in size
Summary of the method: as §1

[15] = qHTS RealTime-Glo MT Cell Viability Assay in HepG2 cells - 16 hour (AID 1224885); also: nearly all actives have a fitted effect of over 50% in size
Summary of the method: as §5

[16] = qHTS RealTime-Glo MT Cell Viability Assay in HEK293 cells - 24 hour (AID 1224886)
Summary of the method: as §2

[17] = qHTS RealTime-Glo MT Cell Viability Assay in HEK293 cells - 8 hour (AID 1224887)
Summary of the method: as §3

[18] = A CellTox Green Cytotoxicity Assay to monitor cytotoxicity in HEK293 cells - 16 hour (AID 1224888); also: nearly all actives have a fitted effect of over 35% in size
Summary of the method: as §1

[19] = qHTS RealTime-Glo MT Cell Viability Assay in HepG2 cells - 0 hour (AID 1224889); also: nearly all actives have a fitted effect of over 50% in size
Summary of the method: as §5

[20] = A CellTox Green Cytotoxicity Assay to monitor cytotoxicity in HepG2 cells - 8 hour (AID 1224890); also: nearly all actives have a fitted effect of over 45% in size
Summary of the method: as §4

Compound | Potency [1] | Potency [2] | Potency [3] | max response [4] | Potency [5] | Potency [6] | Potency [7] | Potency [8] | Potency [9] | outcome [10] | Potency [11] | outcome [12] | Potency [13] | Potency [14] | Potency [15] | Potency [16] | Potency [17] | Potency [18] | Potency [19] | Potency [20]
Clc1cccc(N2CCNCC2)c1 | inactive | inactive | inactive | 8.54% | inactive | inactive | inactive | inactive | inactive | inactive | inactive | inactive | inactive | inactive | inactive | inactive | inactive | inactive | inactive | inactive
O=C(O)c1ccc2[nH]cc(CCCCN3CC=C(c4ccccc4)CC3)c2c1 | inactive | inactive | inactive | -1.51% | inactive | inactive | inactive | inactive | inactive | inactive | inactive | inactive | inactive | inactive | inactive | inactive | inactive | inactive | inactive | inactive
O=[N+]([O-])c1ccc2c3c(cccc13)CC2 | inactive | inactive | inactive | 1.98% | inactive | inactive | inactive | inactive | inactive | inactive | inactive | inactive | inactive | inactive | inactive | inactive | inactive | inactive | inactive | inactive
CCOC(=O)CP(=O)(OCC)OCC | inactive | inactive | inactive | 0.417% | inactive | inactive | inactive | inactive | inactive | inactive | inactive | inactive | inactive | inactive | inactive | inactive | inactive | inactive | inactive | inactive
NC(=O)O | inactive | inactive | inactive | 3.48% | inactive | inactive | inactive | inactive | inactive | inactive | inactive | inactive | inactive | inactive | inactive | inactive | inactive | inactive | inactive | inactive
C[N+](C)=CCl | inactive | inactive | inactive | 17.5% | inactive | inactive | inactive | inactive | inactive | inactive | inactive | inactive | inactive | inactive | inactive | inactive | inactive | inactive | inactive | inactive
CCOP(=S)(OCC)SCSP(=S)(OCC)OCC | inactive | inactive | inactive | 7.42% | inactive | inactive | inactive | inactive | inactive | inactive | inactive | inactive | inactive | inactive | inactive | inactive | inactive | inactive | inactive | inactive
O=C1OC(=O)C2C1C1(Cl)C(Cl)=C(Cl)C2(Cl)C1(Cl)Cl (stereo not given) | inactive | inactive | inactive | -0.525% | inactive | inactive | inactive | inactive | inactive | inactive | inactive | inactive | inactive | inactive | inactive | inactive | inactive | inactive | inactive | inactive
Cc1nnc2n1-c1sc(CCC(=O)N3CCOCC3)cc1C(c1ccccc1Cl)=NC2 | inactive | inactive | inactive | -16.7% | inactive | inactive | inactive | inactive | inactive | inactive | inactive | inactive | inactive | inactive | inactive | inactive | inactive | inactive | inactive | inactive
CN(N=O)C(N)=O | inactive | inactive | inactive | 10.1% | inactive | inactive | inactive | inactive | inactive | inactive | inactive | inactive | inactive | inactive | inactive | inactive | inactive | inactive | inactive | inactive
CC(C)[N+](=O)[O-] | inactive | inactive | inactive | 0.0306% | inactive | inactive | inactive | inactive | inactive | inactive | inactive | inactive | inactive | inactive | inactive | inactive | inactive | inactive | inactive | inactive
[O]=[Cd] | inactive | inactive | inactive | 15.5% | inactive | inactive | inactive | inactive | inactive | inactive | inactive | inactive | inactive | inactive | inactive | inactive | inactive | inactive | inactive | inactive
ClC(Cl)(Cl)C(Cl)(Cl)Cl | inactive | inactive | inactive | 2.47% | inactive | inactive | inactive | inactive | inactive | inactive | inactive | inactive | inactive | inactive | inactive | inactive | inactive | inactive | inactive | inactive
COC(=O)C(c1ccccc1)C1CCCCN1 (stereo not given) | inactive | inactive | inactive | 2.03% | inactive | inactive | inactive | inactive | inactive | inactive | inactive | inactive | inactive | inactive | inactive | inactive | inactive | inactive | inactive | inactive
CN1CCN(C(=O)O[C@H]2c3nccnc3C(=O)N2c2ccc(Cl)cn2)CC1 | inactive | inactive | inactive | 6.06% | inactive | inactive | inactive | inactive | inactive | inactive | inactive | inactive | inactive | inactive | inactive | inactive | inactive | inactive | inactive | inactive
O=C1CN=C(c2ccccc2)c2cc([N+](=O)[O-])ccc2N1 | inactive | inactive | inactive | -17.7% | inactive | inactive | inactive | inactive | inactive | inactive | inactive | inactive | inactive | inactive | inactive | inactive | inactive | inactive | inactive | inactive
CCN(CC)C(C)C(=O)c1ccccc1 (stereo not given) | inactive | inactive | inactive | 2.31% | inactive | inactive | inactive | inactive | inactive | inactive | inactive | inactive | inactive | inactive | inactive | inactive | inactive | inactive | inactive | inactive
C=CC1CC=CCC1 (stereo not given) | inactive | inactive | inactive | 3.23% | inactive | inactive | inactive | inactive | inactive | inactive | inactive | inactive | inactive | inactive | inactive | inactive | inactive | inactive | inactive | inactive
CNC(=O)O/N=C(\C)SC | inactive | inactive | inactive | 14.5% | inactive | 219 nM (active) | inactive | inactive | inactive | inactive | inactive | inactive | inactive | inactive | inactive | inactive | inactive | inactive | inactive | inactive
ClCCOCOCCCl | inactive | inactive | inactive | -5.52% | inactive | inactive | inactive | inactive | inactive | inactive | inactive | inactive | inactive | inactive | inactive | inactive | inactive | inactive | inactive | inactive
CC(C(=O)c1ccccc1)N(C)C (stereo not given) | inactive | inactive | inactive | 2.47% | inactive | inactive | inactive | inactive | inactive | inactive | inactive | inactive | inactive | inactive | inactive | inactive | inactive | inactive | inactive | inactive
CCC1(c2ccccc2)C(=O)NC(=O)NC1=O | inactive | inactive | inactive | 17.3% | inactive | inactive | inactive | inactive | inactive | inactive | inactive | inactive | inactive | inactive | inactive | inactive | inactive | inactive | inactive | inactive
CCOc1nc(C(Cl)(Cl)Cl)ns1 | inactive | inactive | inactive | 3% | inactive | inactive | inactive | inactive | inactive | inactive | inactive | inactive | inactive | inactive | inactive | inactive | inactive | inactive | inactive | inactive
CCOP(=O)(OCC)OP(=O)(OCC)OCC | inactive | inactive | inactive | 5.24% | inactive | inactive | inactive | inactive | inactive | inactive | inactive | inactive | inactive | inactive | inactive | inactive | inactive | inactive | inactive | inactive
C[N+](=O)[O-] | inactive | inactive | inactive | 18.3% | inactive | inactive | inactive | inactive | inactive | inactive | inactive | inactive | inactive | inactive | inactive | inactive | inactive | inactive | inactive | inactive
Fc1cc(Br)ccc1CBr | inactive | inactive | inactive | -0.0441% | inactive | inactive | inactive | inactive | inactive | inactive | inactive | inactive | inactive | inactive | inactive | inactive | inactive | inactive | inactive | inactive
CNCC(=O)c1ccc(O)c(O)c1 | inactive | inactive | inactive | 2.09% | inactive | inactive | inactive | inactive | inactive | inactive | inactive | inactive | inactive | inactive | inactive | inactive | inactive | inactive | inactive | inactive
O=S(=O)(O)C(F)(F)C(F)(F)C(F)(F)C(F)(F)C(F)(F)C(F)(F)F | inactive | inactive | inactive | 2.43% | inactive | inactive | inactive | inactive | inactive | inactive | inactive | inactive | inactive | inactive | inactive | inactive | inactive | inactive | inactive | inactive
